Compound activity as filed in PubChem.
Measles CPE: protection of cells from measles virus. Measles virus-infected cells, CPE protection, absorbance. protection (pct of control), % at 4 µM. 140,000 compounds, 1.5% hits. AID 841; in the data active means protection mostly above about 24%, no sharp cut-off; inactive means mostly below about 26%
cytoskel mod: cytoskeleton assembly modification; HUVEC TNFa F-actin phalloidin imaging, high content; 91,000 compounds, 0.18% hits; inhibition, % at 2 µM;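 active means inhibition above the batch mean plus 3 SD and confirmed as a hit by visual image inspection, cut at about 30% in these data, passing the limit was not always enough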
Hits are given with their value; 0 = inactive; - = no result shown. In the library only some 1.5% were active in any assay of this set; here they are far more common.

SMILES	Measles CPE	cytoskel mod
CC(=NCC1CCCO1)c1c(O)n(Cc2ccccc2)c(=O)[nH]c1=O (stereo unspecified)	36	0
O=c1cccc2n1CC1CC2CN(Cc2c(F)cccc2Cl)C1 (stereo unspecified)	0	-
CC12CCC3C(CCC4C/C(=N/O)CCC43C)C1CCC2O (stereo unspecified)	41	-
CN(C)C(=O)Oc1ccc(-c2cn3cc(Cl)ccc3n2)cc1	0	-
N[C@@H](Cc1c[nH]c2ccccc12)c1nnc(SCc2ccc(F)cc2)o1	0	0
COc1ccccc1CCNC1C2CC3CC(C2)CC1C3 (stereo unspecified)	0	-
CCn1c(O)c(C=Nc2ccc(N3CCOCC3)c(Br)c2)c(=O)n(CC)c1=S	0	0
Cc1cc(C)c(C2=NOC(O)(C(F)(F)F)C2)c(=O)[nH]1 (stereo unspecified)	27	0
COC(=O)C(O)(c1c[nH]c2ccccc12)C(F)(F)F (stereo unspecified)	0	0
CCn1c(O)c(/C(C)=N/N2CCCCC2c2cccnc2)c(=O)[nH]c1=S (stereo unspecified)	0	-
O=C1/C(=C\c2cc3c(cc2Br)OCO3)N2CCC1CC2	0	-
COc1ccc(NC(=S)NC(NC(=O)CF)C(Cl)(Cl)Cl)c([N+](=O)[O-])c1 (stereo unspecified)	0	-
COc1ccccc1CCNCc1cc2c(cc1[N+](=O)[O-])OCO2	0	0
COc1ccc(-n2c(/C=C/c3ccc4c(c3)OCO4)nc3ccccc3c2=O)cc1	0	-
O=C(Cc1ccc(Br)cc1)N1CCN(Cc2ccccc2)CC1	86	0
CC1(C)C(=O)C=C[C@]2(C)[C@H]3CC[C@@]4(C)[C@H](c5ccoc5)OC(=O)[C@H]5O[C@]54[C@]3(C)[C@H](O)C[C@@H]12	0	-
Nc1cc(Cl)c2nonc2c1[N+](=O)[O-]	0	-
CP(C)(=O)CCC(=O)O	38	0
COc1cc2c(cc1C=O)OCO2	35	-
Nc1ccncc1	0	-
C[N+]1(CC(COCc2ccccc2)OC(=O)Cc2ccccc2)CCOCC1 (stereo unspecified)	0	-
Fc1ccc(C2=CCN(C(c3ccc(Cl)cc3)c3nnnn3Cc3ccccc3)CC2)cc1 (stereo unspecified)	0	-
CN(C)C(=O)Oc1cccc(-c2cn3cc(Cl)ccc3n2)c1	45	-
Cc1ccc(-n2c(/C=C/c3ccc4c(c3)OCO4)nc3ccccc3c2=O)cc1	26	-
COC(=O)C(O)(c1cn(C)c2ccccc12)C(F)(F)F (stereo unspecified)	46	0
SMILES	Measles CPE	cytoskel mod
CC1C(c2cccs2)=[N+]([O-])C(C)(C(=O)c2cccs2)N1O (stereo unspecified)	0	-
CCN(CC)CCNC(=O)c1c(O)c2ccccc2n(Cc2ccccc2)c1=O	0	0
COc1ccc(/C=C2/C(=O)N(Cc3ccco3)C(=O)N(C(C)C)C2=O)cc1	0	-
O=P(NCc1ccccc1)(Oc1ccccc1)Oc1ccccc1	0	-
CCOC(=O)[C@@]1(C#N)C(c2ccc(Cl)c(Cl)c2)[C@H](C(N)=O)N2C=C(C(C)=O)C=C[C@H]21 (stereo partly specified)	0	0
COc1cc(/C=C(/C)[N+](=O)[O-])ccc1OCc1ccccc1Cl	0	-
N[C@@H](Cc1c[nH]c2ccccc12)c1nnc(SCc2ccccc2)o1	45	0
CCOc1ccccc1N1C(=O)NC(=O)C(CCc2ccncc2)(CCc2ccncc2)C1=O	0	33
Cc1cc(Br)ccc1N1C(=O)CC(=O)NC1=O	38	-
CC1CCN2c3nc4ccccn4c(=O)c3CC3(C(=O)N(C)C(=O)N(C)C3=O)C2C1 (stereo unspecified)	0	0
N#CCC(=O)NN1Cc2ccccc2C1=N	0	-
CC/C(=N\Nc1ccccc1)c1c(O)n(C)c(=O)n(C)c1=O	28	-
C[C@]12CC[C@@H](O)C[C@@H]1CC[C@@H]1[C@@H]2CC[C@]2(C)[C@@H](O)CC[C@@H]12	0	-
Cc1cccc(OP(=O)(Oc2ccccc2)OC(c2ccccc2)C(F)(F)F)c1 (stereo unspecified)	0	-
CCOC(=O)C1=C(NC(=S)NC(=O)c2ccccc2)c2ccccc2CC12CCCC2	62	-
CNC(=O)OCCc1n(C)cc[n+]1C	0	-
COc1cccc(-n2c(CN3CCN(C)CC3)nc3ccc([N+](=O)[O-])cc3c2=O)c1	0	-
CCN1CCN(S(=O)(=O)c2cnc(Cl)c(Br)c2)CC1	0	-
O=C(Nc1ccc(Cl)cc1C(=O)c1ccccc1)c1ccccc1Cl	0	-
CCn1c(O)c(C=Nc2ccc(N3CCOCC3)cc2)c(=O)n(CC)c1=S	35	0
CN1C(=O)N(C)C(=O)C2(Cc3c(nc4ccccn4c3=O)N3CCc4ccccc4C32)C1=O (stereo unspecified)	40	0
CCCC[n+]1cc(/N=C(\[O-])OC)on1	0	-
Brc1ccc2c(c1)C(OC1CN3CCC1CC3)c1ccccc1CS2 (stereo unspecified)	0	-
Cc1cc(C)[n+](C2C3CC4CC(C3)CC2C4)o1 (stereo unspecified)	0	-
O=C(NCCCN1CCOCC1)C(Cl)(Cl)Cl	0	-
SMILES	Measles CPE	cytoskel mod
CC(C)OP(=O)(OC(C)C)C(O)c1ccccc1F (stereo unspecified)	0	-
Cc1nn(Cc2ccc(Cl)cc2Cl)c(Cl)c1C(=O)NC1CCCc2ccccc21 (stereo unspecified)	0	-
CC(=NCC1CCCO1)c1c(O)n(-c2ccc(C)cc2)c(=O)[nH]c1=O (stereo unspecified)	0	0
Cc1ccc(Cn2cc(C=O)c(-c3ccc(C)cc3)n2)cc1	0	-
Cc1cc(C)cc(-n2c(C)cc(/C=C3\C(=O)NC(=O)N(C)C3=O)c2C)c1	0	-
O=c1c2ccccc2nc(-c2ccc(Cl)cc2Cl)n1-c1nccs1	0	-
C/C(=N\NC(=S)Nc1ccccc1)c1c(O)n(C)c(=O)n(C)c1=O	0	-
COc1ccc(C(C)=O)cc1CC(C(=O)c1ccccc1)N(C)C (stereo unspecified)	0	-
Cc1nc2c(-c3ccccc3)c(C)nn2c(C)c1CCC(=O)N1CCC2(CC1)OCCO2	0	0
CCN(CC)CCCNC(=O)c1c(O)c2ccccc2n(Cc2ccccc2)c1=O	77	0
CCCC(C)C1(CC)C(=O)NC(=Nc2ccccc2)NC1=O (stereo unspecified)	0	0
CCOP(=O)(OCC)C(NC(=O)c1ccccc1)=C(Cl)Cl	0	-
CC1(C)N=C(c2ccccc2)[C@@H]2C(c3ccc([N+](=O)[O-])cc3)N21 (stereo partly specified)	0	-
O=C1CC(=O)N(c2ccc(Cl)cc2Cl)C(=O)N1	0	-
CCOC(=O)[C@@]1(C#N)[C@@H]2C=CC(C(N)=O)=CN2[C@@H](C(N)=O)[C@@H]1c1cccc(Cl)c1	47	0
Cc1nc2cc(-c3cccc(F)c3)nn2c(C)c1CCC(=O)N1CCC2(CC1)OCCO2	25	0
Brc1ccc(C2N3CCCN23)cc1 (stereo unspecified)	0	-
CCCC(C)C1(CC)C(=O)NC(=Nc2ccc(F)cc2)NC1=O (stereo unspecified)	38	0
COc1ccc(Br)cc1CN1CCN(C(=O)Cc2ccccc2)CC1	0	0
COc1ccccc1N1C(=O)NC(=O)C(CCc2ccncc2)(CCc2ccncc2)C1=O	0	0
CC(C)N1C(=O)/C(=C/C=C/c2ccco2)C(=O)N(Cc2ccco2)C1=O	26	0
COc1ccc(CC[n+]2cc(/N=C(\C)[O-])on2)cc1OC	35	0
Cc1cc(/C=C2\C(=O)NC(=O)N(c3cccc(Br)c3)C2=O)c(C)n1C	39	-
O=c1cccc2n1CC1CC2CN(Cc2cccc(Cl)c2Cl)C1 (stereo unspecified)	43	-
Fc1ccc(Cn2nnnc2C(c2ccc(Cl)cc2)N2CC=C(c3ccc(F)cc3)CC2)cc1 (stereo unspecified)	41	-
